Drawing on PubChem BioAssay (EPA / NIEHS), this text covers outcome and AC50 for 21 molecules.

Each structure is given as a SMILES string. Results filed as inconclusive are left out. Active and inactive are the calls of the source. Rule for the calls: active = hit-call score of the fitted dose curve at least 0.9, where 1 is the maximum; inconclusive = response in the unintended direction; inactive = score below 0.9.

As a reminder, the AC50 is the concentration giving half of the maximal activity seen.

Assay [1] addresses D(1A) dopamine receptor (Homo sapiens) (UniProt P21728). Description: NVS_GPCR_hDRD1: NovaScreen (NVS) G Protein-Coupled Receptor Assay for human Dopamine Receptor D1 (DRD1) (AID 2283269). In short, it runs like this:
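Radioligand displacement binding on membranes/protein extracted from HEK293 expressing human D1, cell-free; read 1 h after dosing by filter-based scintillation counting. Primary screen in duplicate at 25 uM, actives followed up in concentration series; signal loss versus DMSO baseline.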

The target in assay [2] is human Neurokinin, NK2 Receptor, TACR2 (gene 6865) (UniProt P21452). Description: NVS_GPCR_hNK2: NovaScreen (NVS) G Protein-Coupled Receptor Assay for human Neurokinin, NK2 Receptor (AID 2283278).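 Note: actives reduce bound radioligand signal relative to DMSO baseline.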 The method, boiled down:
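Radioligand binding on membranes from CHO cells expressing receptor, filter-based scintillation read 4 h after dosing. Initial duplicate screen at 25 uM, actives in concentration series; loss of signal versus DMSO.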

The target of assay [3] is human Thromboxane A2 Receptor (TXA2), TBXA2R (gene 6915) (UniProt P21731). In words: NVS_GPCR_hTXA2: NovaScreen (NVS) G Protein-Coupled Receptor Assay for human Thromboxane A2 Receptor (TXA2) (AID 2283282).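 Note: actives reduce bound radioligand signal relative to DMSO baseline.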 In short, it runs like this:
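Biochem binding, human platelets, cell-free; competitive radioligand displacement; 1 h; filter radiodetection. 25 uM duplicate primary, conc. series secondary; DMSO neg. ctrl.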

Assay [4] concerns the target human Adenosine A2a Receptor (AdoRA2a), ADORA2A (gene 135) (UniProt P29274). Description: NVS_GPCR_hAdoRA2a: NovaScreen (NVS) G Protein-Coupled Receptor Assay for human Adenosine A2a Receptor (AdoRA2a) (AID 2283256). The method, boiled down:
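HEK293-derived receptor preparation, radioligand displacement, 1.5 h, filtration + scintillation read. Loss of bound signal scored vs DMSO. Single-point 25 uM in duplicate first, then concentration-response for actives.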

Assay [5] deals with guinea pig Opioid, Kappa 1 Receptor (OpiateK), OPRK1 (gene 100135587) (UniProt P41144). Description: NVS_GPCR_gOpiateK: NovaScreen (NVS) G Protein-Coupled Receptor Assay for guinea pig Opioid, Kappa 1 Receptor (OpiateK) (AID 2283252).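 Note: active means reduced radioligand binding relative to DMSO.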 The method, boiled down: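 Radioligand binding to kappa opioid receptor in guinea pig cerebellar membranes, read by filtration and scintillation at 2 h. Compounds first tested in duplicate at 25 uM, then actives in concentration series; signal loss fitted against DMSO.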

The target in assay [6] is human Peripheral-type Benzodiazepine Receptor (PBR), TSPO (gene 706) (UniProt P30536). In words: NVS_MP_hPBR: NovaScreen (NVS) Membrane Protein Assay for human Peripheral-type Benzodiazepine Receptor (PBR) (AID 2283331).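 Note: hits reduce radioligand binding relative to DMSO baseline.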 In short, it runs like this:
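Cell-free binding to human colonic membrane preparations measured by filter-based scintillation counting after 1 h. Compounds first run at 25 uM in duplicate, then concentration series for actives; signal loss against DMSO baseline.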

Assay [7] concerns the target rat Peripheral-type Benzodiazepine Receptor (PBR), Tspo (gene 24230) (UniProt P16257). In words: NVS_MP_rPBR: NovaScreen (NVS) Membrane Protein Assay for rat Peripheral-type Benzodiazepine Receptor (PBR) (AID 2283335). In short, it runs like this:
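Single-concentration duplicate screening at 25 uM preceded concentration-series retesting of actives. Binding of a specific radioligand to rat kidney membrane PBR was read by filtration radiodetection after 1 h, with plate-wise positive and negative controls.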

In assay [8] the target is bovine Estrogen Receptor (ER), ESR1 (gene 407238) (UniProt P49884). Description: NVS_NR_bER: NovaScreen (NVS) Nuclear Receptor Binding Assay for bovine Estrogen Receptor (ER) (AID 2283345).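 Note: actives lower the bound radioligand count which means they displace the ER ligand.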 In short, it runs like this:
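Cell-free radioligand binding with bovine uterine membrane extracts, read 18 hours after dosing by scintillation counting. Loss of signal versus DMSO baseline indicates displacement. Primary screen run in duplicate at 25 uM, actives followed in concentration series.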

Assay [9] addresses Sodium channel protein type 1 subunit alpha (Rattus norvegicus) (UniProt P04774). Description: NVS_IC_rNaCh_site2: NovaScreen (NVS) Ion Channel Assay for rat Sodium Channel, Site 2 (NaCh) (AID 2283322).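 Note: hit means loss of radioligand binding signal relative to DMSO so AC50 marks displacement.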 In short, it runs like this: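 Initial duplicate single-point testing at 25 uM, followed by concentration-response runs for actives. Binding of radioligand to rat forebrain membranes quantified after 1 h via filter-based radiodetection.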

Assay [10] concerns the target human Opioid Receptor Mu (Opiate Mu), OPRM1 (gene 4988) (UniProt P35372). In words: NVS_GPCR_hOpiate_mu: NovaScreen (NVS) G Protein-Coupled Receptor Assay for human Opioid Receptor Mu (Opiate Mu) (AID 2283290).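 Note: hits lower bound tracer signal versus DMSO meaning displacement of the ligand.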 In short, it runs like this:
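Radioligand displacement binding on membranes from CHO cells expressing the receptor, 2.5 h after dosing, filter-based scintillation counting; loss of signal vs DMSO baseline. Screened in duplicate at 25 uM, actives then run in concentration series.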

Assay [11] concerns the target Muscarinic acetylcholine receptor M2 (Homo sapiens) (UniProt P08172). Description: NVS_GPCR_hM2: NovaScreen (NVS) G Protein-Coupled Receptor Assay for human Muscarinic, M2 Receptor (AID 2283273). The method, boiled down:
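CHO-expressed human M2 receptor preparation, competitive displacement of a radioligand read by filter-based scintillation counting after 1 h. Single 25 uM duplicate screen, then concentration-response follow-up of actives; DMSO baseline.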

Assay [12] concerns the target rat Neonicotinoid receptor (NNR), Chrna7 (gene 25302) (UniProt Q05941). In words: NVS_LGIC_rNNR_BungSens: NovaScreen (NVS) Ligand-Gated Ion Channel Assay for rat Neonicotinoid receptor (NNR) (AID 2283315). In short, it runs like this:
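Rat cortical membrane preparation incubated 2.5 h with tritiated or iodinated radioligand and test chemical. Bound radioactivity was filtered and counted by scintillation, and displacement was analysed against DMSO.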

Assay [13] relates to 5-hydroxytryptamine receptor 2C (pig). In words: NVS_GPCR_p5HT2C: NovaScreen (NVS) G Protein-Coupled Receptor Assay for pig Serotonin, 5-Hydroxytryptamine Receptor 2C (5HT2C) (AID 2283288). In short, it runs like this:
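Radioligand displacement on membranes from pig choroid plexus, detected by filter scintillation counting after 1 h. Tested first at a single 25 uM in duplicate, then in concentration-response for actives; DMSO served as baseline.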

Assay [14] deals with rat Gamma-Aminobutyric Acid Type A Receptor, Non-Selective (GABAR-NonSelective), Gabra1 (gene 29705) (UniProt P62813). Description: NVS_LGIC_rGABAR_NonSelective: NovaScreen (NVS) Ligand-Gated Ion Channel Assay for rat Gamma-Aminobutyric Acid Type A Receptor, Non-Selective (GABAR-NonSelective) (AID 2283326). The method, boiled down:
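Compounds were first screened in duplicate at 25 uM, with actives run as singleton concentration series (max 50 uM). Binding of a radioligand to rat whole-brain GABA-A preparation was measured by filtration and scintillation counting after 1 h, DMSO baseline.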

Assay [15] can be described thus: NVS_IC_rCaBTZCHL: NovaScreen (NVS) Ion Channel Assay for Calcium Channel, Type L, Benzothiazepine Site (CaBTZCHL) (AID 2283337). In short, it runs like this:
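Benzothiazepine-site binding was assessed in a tissue-derived, cell-free rat cortical membrane system. After 1.5 h exposure, radioactivity retained on filters was quantified by scintillation; positive and negative controls accompanied every plate.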

Chain of human Neurokinin, NK2 Receptor, TACR2 (gene 6865) (P21452 whole entry, looked up): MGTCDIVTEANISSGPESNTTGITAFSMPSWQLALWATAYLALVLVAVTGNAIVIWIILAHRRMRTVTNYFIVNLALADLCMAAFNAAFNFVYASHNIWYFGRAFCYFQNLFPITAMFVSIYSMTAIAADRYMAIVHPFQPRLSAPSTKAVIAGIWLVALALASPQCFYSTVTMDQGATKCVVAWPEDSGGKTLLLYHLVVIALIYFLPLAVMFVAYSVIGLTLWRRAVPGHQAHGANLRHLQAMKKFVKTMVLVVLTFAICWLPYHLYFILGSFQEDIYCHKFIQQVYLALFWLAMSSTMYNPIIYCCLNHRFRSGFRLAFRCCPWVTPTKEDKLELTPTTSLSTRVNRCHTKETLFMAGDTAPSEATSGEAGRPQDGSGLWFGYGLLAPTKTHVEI
Chain of human Adenosine A2a Receptor (AdoRA2a), ADORA2A (gene 135) (P29274 whole entry, looked up): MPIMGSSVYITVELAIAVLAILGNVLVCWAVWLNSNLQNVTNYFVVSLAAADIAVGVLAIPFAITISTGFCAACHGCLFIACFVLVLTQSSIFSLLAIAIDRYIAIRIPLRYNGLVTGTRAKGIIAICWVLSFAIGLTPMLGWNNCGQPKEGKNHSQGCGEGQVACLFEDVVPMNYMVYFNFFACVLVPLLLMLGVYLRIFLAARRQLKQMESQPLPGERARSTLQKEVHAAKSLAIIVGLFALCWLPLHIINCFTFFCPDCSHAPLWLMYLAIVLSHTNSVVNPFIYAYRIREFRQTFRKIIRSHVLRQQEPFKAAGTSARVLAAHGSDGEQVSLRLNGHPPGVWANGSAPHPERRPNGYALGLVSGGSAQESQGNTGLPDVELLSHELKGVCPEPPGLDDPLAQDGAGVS
Chain of human Thromboxane A2 Receptor (TXA2), TBXA2R (gene 6915) (P21731 whole entry, looked up): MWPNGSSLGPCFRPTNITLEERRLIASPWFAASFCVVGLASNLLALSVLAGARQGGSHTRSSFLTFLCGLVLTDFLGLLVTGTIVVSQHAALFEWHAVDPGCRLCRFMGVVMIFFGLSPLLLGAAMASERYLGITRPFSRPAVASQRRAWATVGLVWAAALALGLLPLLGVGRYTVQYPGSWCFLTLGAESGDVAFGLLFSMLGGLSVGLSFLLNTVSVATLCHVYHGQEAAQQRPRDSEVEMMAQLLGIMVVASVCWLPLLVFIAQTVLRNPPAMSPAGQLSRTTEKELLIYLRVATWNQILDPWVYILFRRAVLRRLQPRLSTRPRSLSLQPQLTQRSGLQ
Chain of D(1A) dopamine receptor (Homo sapiens) (P21728 whole entry, looked up): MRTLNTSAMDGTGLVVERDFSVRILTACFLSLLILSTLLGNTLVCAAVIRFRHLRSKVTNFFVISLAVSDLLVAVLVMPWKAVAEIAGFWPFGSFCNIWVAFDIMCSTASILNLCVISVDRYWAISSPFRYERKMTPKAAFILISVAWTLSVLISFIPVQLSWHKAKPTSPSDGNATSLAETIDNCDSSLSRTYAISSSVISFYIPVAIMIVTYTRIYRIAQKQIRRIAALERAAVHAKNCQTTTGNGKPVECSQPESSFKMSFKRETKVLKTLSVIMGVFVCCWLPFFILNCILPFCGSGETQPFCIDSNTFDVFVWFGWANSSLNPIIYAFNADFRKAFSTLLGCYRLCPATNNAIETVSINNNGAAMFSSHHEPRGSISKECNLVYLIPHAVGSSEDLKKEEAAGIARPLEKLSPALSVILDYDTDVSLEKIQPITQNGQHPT
Chain of human Peripheral-type Benzodiazepine Receptor (PBR), TSPO (gene 706) (P30536 whole entry, looked up): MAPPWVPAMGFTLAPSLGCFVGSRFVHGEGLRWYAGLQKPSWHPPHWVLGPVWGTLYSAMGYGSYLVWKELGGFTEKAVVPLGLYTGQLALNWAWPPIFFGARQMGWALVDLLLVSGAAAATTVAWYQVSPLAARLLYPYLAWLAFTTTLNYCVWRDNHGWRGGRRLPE
Chain of rat Gamma-Aminobutyric Acid Type A Receptor, Non-Selective (GABAR-NonSelective), Gabra1 (gene 29705) (P62813 whole entry, looked up): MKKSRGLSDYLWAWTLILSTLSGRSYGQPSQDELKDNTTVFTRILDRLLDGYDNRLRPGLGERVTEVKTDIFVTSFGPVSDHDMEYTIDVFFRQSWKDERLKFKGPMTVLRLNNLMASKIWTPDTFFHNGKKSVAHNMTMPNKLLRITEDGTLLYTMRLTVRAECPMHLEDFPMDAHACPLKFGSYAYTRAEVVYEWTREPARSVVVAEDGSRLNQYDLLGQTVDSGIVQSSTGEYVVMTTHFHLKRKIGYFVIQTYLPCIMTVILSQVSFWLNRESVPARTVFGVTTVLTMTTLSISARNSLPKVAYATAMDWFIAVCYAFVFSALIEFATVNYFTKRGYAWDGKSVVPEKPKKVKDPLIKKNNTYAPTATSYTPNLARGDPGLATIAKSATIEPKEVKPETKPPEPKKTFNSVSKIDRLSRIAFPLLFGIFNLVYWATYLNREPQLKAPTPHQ
Chain of rat Peripheral-type Benzodiazepine Receptor (PBR), Tspo (gene 24230) (P16257 whole entry, looked up): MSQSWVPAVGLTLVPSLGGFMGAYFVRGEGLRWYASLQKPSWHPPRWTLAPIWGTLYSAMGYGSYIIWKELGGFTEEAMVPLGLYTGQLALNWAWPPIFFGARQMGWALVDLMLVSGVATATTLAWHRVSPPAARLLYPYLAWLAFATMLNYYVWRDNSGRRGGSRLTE
Chain of rat Neonicotinoid receptor (NNR), Chrna7 (gene 25302) (Q05941 whole entry, looked up): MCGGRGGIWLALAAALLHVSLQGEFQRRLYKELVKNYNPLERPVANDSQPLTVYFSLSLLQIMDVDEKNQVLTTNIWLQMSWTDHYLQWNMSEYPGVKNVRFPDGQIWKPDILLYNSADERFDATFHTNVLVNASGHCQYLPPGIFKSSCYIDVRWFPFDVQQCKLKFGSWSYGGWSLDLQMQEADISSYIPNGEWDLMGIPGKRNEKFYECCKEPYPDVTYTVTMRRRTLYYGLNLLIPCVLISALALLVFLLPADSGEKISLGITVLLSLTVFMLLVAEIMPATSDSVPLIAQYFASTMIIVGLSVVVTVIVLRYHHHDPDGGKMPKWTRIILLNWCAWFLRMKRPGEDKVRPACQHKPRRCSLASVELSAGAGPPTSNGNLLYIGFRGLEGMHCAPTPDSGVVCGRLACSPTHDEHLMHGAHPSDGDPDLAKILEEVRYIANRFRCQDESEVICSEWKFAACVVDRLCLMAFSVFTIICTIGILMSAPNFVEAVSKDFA
Chain of guinea pig Opioid, Kappa 1 Receptor (OpiateK), OPRK1 (gene 100135587) (P41144 whole entry, looked up): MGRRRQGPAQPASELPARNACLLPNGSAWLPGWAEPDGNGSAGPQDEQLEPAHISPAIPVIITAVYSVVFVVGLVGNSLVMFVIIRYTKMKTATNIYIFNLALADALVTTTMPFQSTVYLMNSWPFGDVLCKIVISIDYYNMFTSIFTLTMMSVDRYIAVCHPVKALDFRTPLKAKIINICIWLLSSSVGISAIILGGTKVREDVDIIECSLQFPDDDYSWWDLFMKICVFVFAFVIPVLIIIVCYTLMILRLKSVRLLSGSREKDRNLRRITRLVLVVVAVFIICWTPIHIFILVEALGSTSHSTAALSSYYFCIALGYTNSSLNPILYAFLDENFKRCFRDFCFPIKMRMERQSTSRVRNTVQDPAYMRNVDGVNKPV
Chain of human Opioid Receptor Mu (Opiate Mu), OPRM1 (gene 4988) (P35372 whole entry, looked up): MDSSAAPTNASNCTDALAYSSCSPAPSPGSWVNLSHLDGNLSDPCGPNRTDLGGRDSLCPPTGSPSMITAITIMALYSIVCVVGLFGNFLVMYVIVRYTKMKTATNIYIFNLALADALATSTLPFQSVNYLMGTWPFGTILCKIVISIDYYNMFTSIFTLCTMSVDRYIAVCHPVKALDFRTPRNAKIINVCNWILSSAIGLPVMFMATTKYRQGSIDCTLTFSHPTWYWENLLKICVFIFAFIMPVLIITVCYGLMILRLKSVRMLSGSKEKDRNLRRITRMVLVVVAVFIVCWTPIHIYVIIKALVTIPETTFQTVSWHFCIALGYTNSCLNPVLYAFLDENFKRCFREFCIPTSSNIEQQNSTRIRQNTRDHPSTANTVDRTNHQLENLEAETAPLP
Chain of bovine Estrogen Receptor (ER), ESR1 (gene 407238) (P49884 whole entry, looked up): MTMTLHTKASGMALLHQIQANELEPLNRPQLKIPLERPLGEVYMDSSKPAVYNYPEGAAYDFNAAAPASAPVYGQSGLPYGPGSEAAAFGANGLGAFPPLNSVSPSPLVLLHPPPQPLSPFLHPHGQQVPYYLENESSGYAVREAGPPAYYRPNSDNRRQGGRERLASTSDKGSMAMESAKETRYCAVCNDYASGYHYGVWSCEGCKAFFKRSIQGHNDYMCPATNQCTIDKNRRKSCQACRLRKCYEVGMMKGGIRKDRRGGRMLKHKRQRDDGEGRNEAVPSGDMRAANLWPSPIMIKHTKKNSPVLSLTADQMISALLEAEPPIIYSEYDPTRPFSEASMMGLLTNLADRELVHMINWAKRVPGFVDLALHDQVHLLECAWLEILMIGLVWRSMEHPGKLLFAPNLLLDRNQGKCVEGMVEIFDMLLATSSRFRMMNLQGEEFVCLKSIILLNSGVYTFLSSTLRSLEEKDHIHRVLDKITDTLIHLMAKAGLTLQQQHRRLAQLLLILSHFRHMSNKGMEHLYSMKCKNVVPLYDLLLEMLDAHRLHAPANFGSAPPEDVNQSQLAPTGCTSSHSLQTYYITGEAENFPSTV
Chain of Muscarinic acetylcholine receptor M2 (Homo sapiens) (P08172 whole entry, looked up): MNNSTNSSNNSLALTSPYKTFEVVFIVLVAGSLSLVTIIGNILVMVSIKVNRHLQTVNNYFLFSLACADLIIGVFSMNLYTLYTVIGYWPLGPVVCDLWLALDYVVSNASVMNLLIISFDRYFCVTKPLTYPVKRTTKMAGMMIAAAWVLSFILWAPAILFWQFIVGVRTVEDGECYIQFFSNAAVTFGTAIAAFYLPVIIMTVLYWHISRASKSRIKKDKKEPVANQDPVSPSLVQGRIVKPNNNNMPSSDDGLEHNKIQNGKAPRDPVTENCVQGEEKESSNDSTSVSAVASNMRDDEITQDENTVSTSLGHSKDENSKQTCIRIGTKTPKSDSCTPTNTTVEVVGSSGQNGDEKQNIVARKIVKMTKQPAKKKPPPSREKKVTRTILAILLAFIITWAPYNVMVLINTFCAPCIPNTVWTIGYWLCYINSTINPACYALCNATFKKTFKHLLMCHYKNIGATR

Take `Cc1cc(C)n(CO)n1`: the outcome in assay [1] was inactive.
For the molecule `[Cl][Sc]([Cl])[Cl]`, the molecule was classed as inactive in assay [1] and in assay [2].
For `Fc1ccc(Br)cc1`, in assay [3], the outcome was inactive.
For the molecule `c1ccc(-c2nc3ccccc3[nH]2)cc1`, the molecule was classed as inactive in assay [4]. Further, the AC50 in assay [3] was 7.64 µM (active).
With `COC(OC)(C(=O)c1ccccc1)c1ccccc1`, the AC50 in assay [5] is 13.6 µM (active); in assay [6], 21.9 µM (active); in [7], 25 µM (active). In [8], the call was inactive.
Take `Cn1ccnc1`: the outcome in assay [4] was inactive.
Regarding `CC(c1cc(C(C)(C)C)cc(C(C)(C)C)c1O)c1cc(C(C)(C)C)cc(C(C)(C)C)c1O`, the call in assay [1] was inactive.
For the molecule `CCC(C)C(=O)OC` (stereo unspecified), in [1], the AC50 is 18.1 µM (active). Besides, the call in assay [9] was inactive.
With `c1ccc2sc(SSN3CCOCC3)nc2c1`, the AC50 in [2] was 3.65 µM (active).
For the molecule `Cc1c[nH]c(=O)[nH]c1=O`, the result in assay [4] was inactive.
On to `CC/C=C\C/C=C\C/C=C\CCCCCCCC(=O)OC`, for which the concentration at half-maximal activity (AC50) in assay [1] is 14 µM (active); in [3] it was 2.66 µM (active); in assay [10], 16.1 µM (active); in assay [6] it was 7.69 µM (active); in [7], 13.3 µM (active).
As for `CC(C)[N+](C)(CCOC(=O)C1c2ccccc2Oc2ccccc21)C(C)C`, the AC50 is 11.1 µM (active) in assay [5]; 0.00229 µM (active) in [11]; 17.7 µM (active) in assay [2]; 9.05 µM (active) in assay [12]; 10.1 µM (active) in assay [9].
For `CCC(C)c1ccccc1` (stereo unspecified), the AC50 in [3] was 2.46 µM (active).
In the case of `CCCCC1C(=O)N(c2ccccc2)N(c2ccccc2)C1=O`, in assay [3], the molecule was called inactive.
Consider `CCCCCCC=O`, for which the call in [3] was inactive.
As to `Cc1ccc([N+](=O)[O-])cc1N`, the result in assay [13] was inactive. Also, the AC50 in assay [14] is 13.8 µM (active).
On to `CC1=CP(=O)(c2ccccc2)CC1` (stereo unspecified), for which the molecule was classed as inactive in assay [12].
As for `C=Cc1cccc(C)c1`, in [9], the molecule was called inactive.
In the case of `Nc1ccc(C(=O)O)cc1`, the AC50 in assay [14] is 2.62 µM (active).
In the case of `CCCCCCOC(=O)CCCCC(=O)OCCCCCC`, the result in assay [15] was inactive.
Take `Nc1ccnc(=O)[nH]1`: the result in [15] was inactive.
